Records with an inconclusive call do not appear. Active and inactive are the calls of the source. Calls follow the shape of the dose curve; as a rule, active = well fitted inhibition curve with a large enough effect; inconclusive = small, poorly fitted or top-dose-only effect; inactive = flat fitted curve, though single readings scatter.
How the values were obtained:
[1] = qHTS profiling for inhibitors of Plasmodium falciparum proliferation (AID 504749);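 as to activity, negative = inhibition: 0% = DMSO vehicle and full inhibition = artemisinin control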; as to all read-outs here: nearly all actives have a fitted effect of over 60% in size; settings: P. falciparum in erythrocytes, SYBR Green DNA, 72 h; for activity, negative = inhibition: at 28.7 µM (top of the series)
In short: (§1)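 Quantitative HTS: compounds pinned into medium, infected erythrocytes added (0.3% parasitemia, 2.5% hematocrit), 72 h culture at 37 C under 5% CO2. Saponin/Triton lysis with SYBR Green I, overnight RT, then fluorescence read.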

3D7 = assay: as above; settings: P. falciparum in erythrocytes, SYBR Green DNA, 72 h; series mostly up to 28.7 µM
In short: as §1

7G8 = assay: as above; settings: P. falciparum in erythrocytes, SYBR Green DNA, 72 h; series mostly up to 28.7 µM
In short: as §1

AA1029 = assay: as above; settings: P. falciparum in erythrocytes, SYBR Green DNA, 72 h; series mostly up to 28.7 µM
In short: as §1

AS120 = assay: as above; settings: P. falciparum in erythrocytes, SYBR Green DNA, 72 h; series mostly up to 28.7 µM
In short: as §1

ATS189 = assay: as above; settings: P. falciparum in erythrocytes, SYBR Green DNA, 72 h; series mostly up to 28.7 µM
In short: as §1

ATS95 = assay: as above; settings: P. falciparum in erythrocytes, SYBR Green DNA, 72 h; series mostly up to 28.7 µM
In short: as §1

C2A = assay: as above; settings: P. falciparum in erythrocytes, SYBR Green DNA, 72 h; series mostly up to 28.7 µM
In short: as §1

CP185 = assay: as above; settings: P. falciparum in erythrocytes, SYBR Green DNA, 72 h; series mostly up to 28.7 µM
In short: as §1

CP191 = assay: as above; settings: P. falciparum in erythrocytes, SYBR Green DNA, 72 h; series mostly up to 28.7 µM
In short: as §1
Potency is read from the fitted curve at half-maximal effect.

COCC(C)N(C(=O)CCl)c1c(C)csc1C (stereo not given)
inactive: activity, negative = inhibition ([1]; parasite line A) 7.86% | activity, negative = inhibition ([1]; parasite line B) -2.46% | Potency (3D7) | Potency (7G8) | Potency (AA1029) | Potency (AS120) | Potency (ATS189) | Potency (ATS95) | Potency (C2A) | Potency (CP185) | Potency (CP191)

COC([CH2][Hg])CNC(=O)c1ccccc1OCC(=O)O (stereo not given)
inactive: activity, negative = inhibition ([1]; parasite line A) 6.16% | activity, negative = inhibition ([1]; parasite line B) 2.49% | Potency (3D7) | Potency (7G8) | Potency (AA1029) | Potency (AS120) | Potency (ATS189) | Potency (ATS95) | Potency (C2A) | Potency (CP185) | Potency (CP191)

CCCCNCC(O)c1ccc(O)cc1 (stereo not given)
inactive: activity, negative = inhibition ([1]; parasite line A) -2.61% | activity, negative = inhibition ([1]; parasite line B) -2.79% | Potency (3D7) | Potency (7G8) | Potency (AA1029) | Potency (AS120) | Potency (ATS189) | Potency (ATS95) | Potency (C2A) | Potency (CP185) | Potency (CP191)

CCOC(=O)c1ccccc1C(=O)OCC
inactive: activity, negative = inhibition ([1]; parasite line A) 8.38% | activity, negative = inhibition ([1]; parasite line B) -4.32% | Potency (3D7) | Potency (7G8) | Potency (AA1029) | Potency (AS120) | Potency (ATS189) | Potency (ATS95) | Potency (C2A) | Potency (CP185) | Potency (CP191)

CCCN1CCCC2Cc3[nH]ncc3CC21 (stereo not given)
inactive: activity, negative = inhibition ([1]; parasite line A) 7.25% | activity, negative = inhibition ([1]; parasite line B) 13.9% | Potency (3D7) | Potency (7G8) | Potency (AA1029) | Potency (AS120) | Potency (ATS189) | Potency (ATS95) | Potency (C2A) | Potency (CP185) | Potency (CP191)

CNC(=O)OCC[N+](C)(C)C
inactive: activity, negative = inhibition ([1]; parasite line A) 18.2% | activity, negative = inhibition ([1]; parasite line B) 8.99% | Potency (3D7) | Potency (7G8) | Potency (AA1029) | Potency (AS120) | Potency (ATS189) | Potency (ATS95) | Potency (C2A) | Potency (CP185) | Potency (CP191)

N#CC1(N2CCCCC2)CCCCC1
inactive: activity, negative = inhibition ([1]; parasite line A) 7.09% | activity, negative = inhibition ([1]; parasite line B) 1.5% | Potency (3D7) | Potency (7G8) | Potency (AA1029) | Potency (AS120) | Potency (ATS189) | Potency (ATS95) | Potency (C2A) | Potency (CP185) | Potency (CP191)

[N-]=[N+]=CC(=O)OCC(N)C(=O)O (stereo not given)
inactive: activity, negative = inhibition ([1]; parasite line A) 3.54% | activity, negative = inhibition ([1]; parasite line B) -4.07% | Potency (3D7) | Potency (7G8) | Potency (AA1029) | Potency (AS120) | Potency (ATS189) | Potency (ATS95) | Potency (C2A) | Potency (CP185) | Potency (CP191)

O=[N+]([O-])c1ccc(F)c([N+](=O)[O-])c1
inactive: activity, negative = inhibition ([1]; parasite line A) 14.6% | activity, negative = inhibition ([1]; parasite line B) 11.6% | Potency (3D7) | Potency (7G8) | Potency (AA1029) | Potency (AS120) | Potency (ATS189) | Potency (ATS95) | Potency (C2A) | Potency (CP185) | Potency (CP191)

NCC(O)c1cccc(O)c1 (stereo not given)
inactive: activity, negative = inhibition ([1]; parasite line A) 5.65% | activity, negative = inhibition ([1]; parasite line B) 12% | Potency (3D7) | Potency (7G8) | Potency (AA1029) | Potency (AS120) | Potency (ATS189) | Potency (ATS95) | Potency (C2A) | Potency (CP185) | Potency (CP191)

C[C@H]1CC[C@@H]2[C@@H](C)[C@H]3[C@H](C[C@H]4[C@@H]5CC=C6CC(O[C@@H]7O[C@H](CO)[C@H](O)[C@H](O[C@@H]8O[C@H](CO)[C@@H](O)[C@H](O)[C@H]8O)[C@H]7O[C@H]7O[C@@H](C)[C@H](O)[C@@H](O)[C@H]7O)CC[C@]6(C)[C@H]5CC[C@]34C)N2C1 (stereo not given in full)
inactive: activity, negative = inhibition ([1]; parasite line A) -2.66% | activity, negative = inhibition ([1]; parasite line B) 12% | Potency (3D7) | Potency (7G8) | Potency (AA1029) | Potency (AS120) | Potency (ATS189) | Potency (ATS95) | Potency (C2A) | Potency (CP185) | Potency (CP191)

CCON=O
inactive: activity, negative = inhibition ([1]; parasite line A) -4.19% | activity, negative = inhibition ([1]; parasite line B) 0.895% | Potency (3D7) | Potency (7G8) | Potency (AA1029) | Potency (AS120) | Potency (ATS189) | Potency (ATS95) | Potency (C2A) | Potency (CP185) | Potency (CP191)

CCC(N)Cc1c[nH]c2ccccc12 (stereo not given)
inactive: activity, negative = inhibition ([1]; parasite line A) -18.9% | activity, negative = inhibition ([1]; parasite line B) 9.32% | Potency (3D7) | Potency (7G8) | Potency (AA1029) | Potency (AS120) | Potency (ATS189) | Potency (ATS95) | Potency (C2A) | Potency (CP185) | Potency (CP191)

S=C(S)N1CCNCC1
inactive: activity, negative = inhibition ([1]; parasite line A) 5.54% | activity, negative = inhibition ([1]; parasite line B) 4.75% | Potency (3D7) | Potency (7G8) | Potency (AA1029) | Potency (AS120) | Potency (ATS189) | Potency (ATS95) | Potency (C2A) | Potency (CP185) | Potency (CP191)

O=C(OCCN1CCCCC1)C(O)(c1ccccc1)c1ccccc1
inactive: activity, negative = inhibition ([1]; parasite line A) 8.26% | activity, negative = inhibition ([1]; parasite line B) -1.95% | Potency (3D7) | Potency (7G8) | Potency (AA1029) | Potency (AS120) | Potency (ATS189) | Potency (ATS95) | Potency (C2A) | Potency (CP185) | Potency (CP191)

O=[N+]([O-])C(Br)(CO)CO
inactive: activity, negative = inhibition ([1]; parasite line A) 4.06% | activity, negative = inhibition ([1]; parasite line B) -7.41% | Potency (3D7) | Potency (7G8) | Potency (AA1029) | Potency (AS120) | Potency (ATS189) | Potency (ATS95) | Potency (C2A) | Potency (CP185) | Potency (CP191)

CCC1(CC)C(=O)NC(=O)N(C)C1=O
inactive: activity, negative = inhibition ([1]; parasite line A) 7.69% | activity, negative = inhibition ([1]; parasite line B) -5% | Potency (3D7) | Potency (7G8) | Potency (AA1029) | Potency (AS120) | Potency (ATS189) | Potency (ATS95) | Potency (C2A) | Potency (CP185) | Potency (CP191)

CC(=O)OC1CN2CCC1CC2 (stereo not given)
inactive: activity, negative = inhibition ([1]; parasite line A) -1.93% | activity, negative = inhibition ([1]; parasite line B) 13.1% | Potency (3D7) | Potency (7G8) | Potency (AA1029) | Potency (AS120) | Potency (ATS189) | Potency (ATS95) | Potency (C2A) | Potency (CP185) | Potency (CP191)

COc1ccc2c3c1O[C@H]1C(=O)CC[C@H]4[C@@H](C2)N(C)CC[C@]314
inactive: activity, negative = inhibition ([1]; parasite line A) 0.497% | activity, negative = inhibition ([1]; parasite line B) -7.39% | Potency (3D7) | Potency (7G8) | Potency (AA1029) | Potency (AS120) | Potency (ATS189) | Potency (ATS95) | Potency (C2A) | Potency (CP185) | Potency (CP191)

Oc1cccc[c]1[Hg][Cl]
active: Potency ([1]; parasite line A) 5.01 µM | Potency ([1]; parasite line B) 6.31 µM | Potency (3D7) 8.91 µM | Potency (7G8) 1.78 µM | Potency (AA1029) 11.2 µM | Potency (AS120) 7.94 µM | Potency (ATS189) 12.6 µM | Potency (ATS95) 10 µM | Potency (C2A) 12.6 µM | Potency (CP185) 7.94 µM | Potency (CP191) 10 µM
